The panel holds about 79,000 compounds, 15% with a hit somewhere; the sample as a whole holds those more often. A number with no mark means an inactive call. The source made the active and inactive calls. Cut-off read from the data, not from the text of the source: active = growth inhibition above about 70%; inactive = the rest.

Assay [1] can be described thus: NCI Yeast Anticancer Drug Screen. Data for the rad50 strain (AID 155).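 Note: 0% = growth of vehicle-only cultures of the same strain.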 The settings on record: S. cerevisiae rad50 strain growth inhibition, hits give high values; at 50.0 µM unless noted. The gist of the method: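 Relative growth inhibition (compound vs vehicle) was measured in yeast with a defined repair-gene alteration.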
Assay [2] in a line: NCI Yeast Anticancer Drug Screen. Data for the mec2-1 strain (AID 157). The settings on record: S. cerevisiae mec2-1 strain, hits give high values; at 50.0 µM unless noted. Summed up:
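Each compound was tested on mec2-1 yeast, a strain altered in DNA damage repair or cell cycle control. Growth inhibition is reported relative to vehicle.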

Assay [3] is described as follows: NCI Yeast Anticancer Drug Screen. Data for the sgs1 mgt1 strain (AID 161).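 Note: 0% = growth of cultures given vehicle only.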 The settings on record: S. cerevisiae sgs1 mgt1 strain, hits give high values; at 50.0 µM unless noted. The gist of the method:
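Mutant yeast exposed to compound; growth scored against vehicle-only wells.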

Assay [4] is described as follows: NCI Yeast Anticancer Drug Screen. Data for the cln2 rad14 strain (AID 165).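 Note: 0% = growth equal to vehicle treated cultures.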 The settings on record: S. cerevisiae cln2 rad14 strain, hits give high values; at 50.0 µM unless noted. Summed up:
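Test compounds were added to cln2 rad14 yeast cultures; inhibition of growth was then determined by comparison with vehicle treatment.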

Assay [5] is described as follows: NCI Yeast Anticancer Drug Screen. Data for the bub3 strain (AID 167). The settings on record: S. cerevisiae bub3 mutant strain, hits give high values; at 50.0 µM unless noted. Summed up:
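Screening used yeast with an engineered genetic alteration affecting cell cycle control. Compound-exposed cultures were compared with vehicle cultures, and reduced growth was taken as inhibition.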

Assay [6] is described as follows: NCI Yeast Anticancer Drug Screen. Data for the mlh1 rad18 strain (AID 175). The settings on record: S. cerevisiae mlh1 rad18 strain growth inhibition, hits give high values; at 50.0 µM unless noted. Summed up:
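Inhibition values reflect reduced growth of mutant yeast versus vehicle-treated controls following compound exposure; the mutations affect DNA damage repair.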

As to `COc1ccccc1C1OC(N)=C(O)C1=O` (stereo unspecified), the growth inhibition in assay [1] was -14.4%; in assay [2] it was -5.15%; in assay [3], 7.3%; in assay [4] it was -15.3%; in assay [5], -2.5%; in assay [6] it was 13.9%.

With `COCCN(CCOC)C(=O)Nc1ccc(Cl)cc1`, the growth inhibition is 4.6% in assay [1]; 5.5% in assay [2]; 10.4% in assay [3]; 4.5% in assay [4]; 0.8% in assay [5]; 9.75% in assay [6].

Consider `CCCCN(Cc1ccccc1)C(=S)Nc1ccccc1`, for which the growth inhibition in assay [1] is 17.4%; in assay [2], 47.8%; in assay [3] it was 64.4%; in assay [4], 1.85%; in assay [5] it was 63.5%; in assay [6] it was 67.3%.

Consider `Cc1ccc(S(=O)(=O)Nc2ccccc2-c2nc3ccc(C)cc3c(=O)o2)cc1`, for which the growth inhibition in assay [1] was -5.35%; in assay [2], -24.7%; in assay [3] it was -7.8%; in assay [4] it was 2.9%; in assay [5], -7.55%; in assay [6] it was -13.7%.

As to `C[C@]12CCC(=O)C=C1CC[C@H]1[C@@H]3CC[C@](O)(C(=O)CO)[C@@]3(C)CC(=O)[C@@]12SC(N)=O`, the growth inhibition was -4.6% in assay [1]; 6.55% in assay [2]; 3.9% in assay [3]; 20.8% in assay [4]; 6.1% in assay [5]; -15.7% in assay [6].

In the case of `COC(=O)c1cc(NC(=O)Nc2cccc(C(C)=O)c2)cc(C(=O)OC)c1`, the growth inhibition in assay [1] was -9.75%; in assay [2] it was 31.2%; in assay [3], 25.6%; in assay [4], -10.2%; in assay [5], 37.6%; in assay [6], 36.4%.

With `CC1CC(=O)C(CC(=O)O)C1C(C(=O)C(=O)Nc1c(C#N)cccc1[N+](=O)[O-])[N+](=O)[O-]` (stereo unspecified), the growth inhibition in assay [1] was -37.7%; in assay [2] it was -16.6%; in assay [3], -43%; in assay [4] it was 15.8%; in assay [5], -43.8%; in assay [6], -36.8%.

As for `O=C(O)/C=C/c1cc(Br)sc1Br`, the growth inhibition in assay [1] was -2.05%; in assay [2], 7.35%; in assay [3] it was 5%; in assay [4], -11.3%; in assay [5] it was -0.95%; in assay [6], 19.5%.

As for `CC(Sc1nc(N)nc2nc[nH]c12)C(=O)O` (stereo unspecified), the growth inhibition was -15.2% in assay [1]; -3.55% in assay [2]; -11.3% in assay [3]; -23.6% in assay [4]; 4.15% in assay [5]; 11% in assay [6].

For `COC(=O)CC1C(C)(C)C(=O)C2CC3=C4CC(=O)OC(c5ccoc5)C4(C)CCC3C1(C)C2=O` (stereo unspecified), the growth inhibition in assay [1] was 1.3%; in assay [2], 2.4%; in assay [3], -20.1%; in assay [4] it was -8.3%; in assay [5], -31.9%; in assay [6], 16.8%.

`O=C(O)c1cc(Cl)c2ccccc2c1O`: the growth inhibition in assay [1] was 46.8%; in assay [2] it was 45.8%; in assay [3], 46.8%; in assay [4] it was 31.6%; in assay [5], 42.1%; in assay [6], 33.1%.

In the case of `CC1=Cc2cccc(C)c2C(=O)C1=O`, the growth inhibition is 93.6% (active) in assay [1]; 95.2% (active) in assay [2]; 94.5% (active) in assay [3]; 92.8% (active) in assay [4]; 93.8% (active) in assay [5]; 93.2% (active) in assay [6].

Consider `CCOC(=O)CN=C1Nc2ccccc2C(=O)N2CSCC12` (stereo unspecified), for which the growth inhibition in assay [1] is -18%; in assay [2], -44.7%; in assay [3], -28.6%; in assay [4] it was -16.4%; in assay [5], -54.5%; in assay [6], -16.8%.

Take `C/C(CCc1ccccc1)=N\NC(N)=S`: the growth inhibition in assay [1] was 7.1%; in assay [2], 0.95%; in assay [3], 9.55%; in assay [4], -35.1%; in assay [5], -5.5%; in assay [6], 10.3%.

`CCN(CC)c1c(C)c(-c2ccccc2)n[n+]([O-])c1-c1ccccc1`: the growth inhibition was 35.9% in assay [1]; 24.1% in assay [2]; 14.4% in assay [3]; 1.85% in assay [4]; 17.9% in assay [5]; 24.8% in assay [6].

`CCC(=O)NC(Nc1ccccc1F)(C(F)(F)F)C(F)(F)F`: the growth inhibition was -29.2% in assay [1]; -18.2% in assay [2]; -18.1% in assay [3]; -4% in assay [4]; -41.9% in assay [5]; -35.9% in assay [6].

On to `COC(=O)N/N=C(/CCC(=O)Nc1ccc(C)c(C)c1)CC(=O)C(C)(C)C`, for which the growth inhibition in assay [1] was -10.8%; in assay [2] it was -12.1%; in assay [3], 8.45%; in assay [4], 2%; in assay [5] it was 19.1%; in assay [6] it was -1.9%.

On to `Cn1ccnc1Sc1c([N+](=O)[O-])ncn1C`, for which the growth inhibition in assay [1] is 3.3%; in assay [2] it was 5.95%; in assay [3], 3.25%; in assay [4] it was 29.3%; in assay [5], 32.5%; in assay [6] it was 10.4%.

In the case of `CC(O[Si](C)(C)C)C1C=CC(C)n2c(=O)n(-c3ccccc3)c(=O)n21` (stereo unspecified), the growth inhibition in assay [1] is 4.65%; in assay [2], -26.6%; in assay [3], -34.3%; in assay [4], -7.6%; in assay [5], -55.6%; in assay [6], -18.2%.

As to `N#CC1CCC[N-]C1.N#CC1CCC[N-]C1.[Cl][Pt+2][Cl]` (stereo unspecified), the growth inhibition in assay [1] is 50.6%; in assay [2], 4.75%; in assay [3], 32.4%; in assay [4], 21.1%; in assay [5] it was 4.3%; in assay [6], 42.4%.

In the case of `Oc1ccc(-c2c3ccccc3c(-c3ccc(O)cc3)c3ccccc23)cc1`, the growth inhibition in assay [1] was -0.85%; in assay [2] it was -9.6%; in assay [3] it was -31.6%; in assay [4], -7.2%; in assay [5], -9.15%; in assay [6], 1.15%.

Source of the values: PubChem BioAssay (NCI).
